Tb PYK inh – qHTS of Trypanosoma Brucei Inhibitors; pyruvate kinase (Trypanosoma brucei), Q57TT1; TbPYK enzyme, Kinase-Glo Plus ATP luminescence, 45 min; Potency, µM (titrated, usually from 76.8 µM), inactives show at the highest dose activity, negative = inhibition, hits mostly inhibitors; actives 0.12% (n = 410,000); further: potency means the concentration at half of the fitted maximal effect; on the % scale 0 is the no-effect control and ±100 the full control effect; nearly all actives have a fitted effect of over 50% in size
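In this concentration-response screen, enzyme-free wells defined baseline while DMSO plates tracked drift. Each reaction combined TbPYK, substrate, compound and 130 uM ADP for 45 min at room temperature. Kinase-Glo Plus luminescence gave the signal.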
RE007 growth inh – qHTS Assay for Inhibitors of the HIV-1 protein Vpr; S. pombe RE007 Vpr strain, BacTiter-Glo ATP luminescence, 24 h; Potency, µM (top dose mostly 92.2 µM), for inactives: at the top dose activity change, negative = less growth, hits mostly inhibitors; actives 0.21% (n = 360,000); active means well fitted falling curve with a large enough effect; further: potency means the concentration at half of the fitted maximal effect; on the % scale 0 is the no-effect control and ±100 the full control effect; nearly all actives have a fitted effect of over 50% in size
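Fission yeast strain RE007, carrying one chromosomally integrated HIV-1 vpr copy, was seeded at OD 0.01 in PMG+AL medium with 23 nL pinned compound. After 24 h at 30 °C and 99% humidity, viability was read by BacTiter-Glo luminescence.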
LmPK inh – qHTS Assay for Inhibitors of Leishmania Mexicana Pyruvate Kinase (LmPK). purified LmPK, Kinase-Glo ATP luminescence, 1 h. Q27686. Potency, µM (top dose mostly 57.5 µM), inactives show at the highest dose activity change, negative = inhibition, usual class: inhibitors. actives 0.37% (n = 290,000); further: potency means the concentration at half of the fitted maximal effect; on the % scale 0 is the no-effect control and ±100 the full control effect
Target sequence (Q27686 whole entry, looked up): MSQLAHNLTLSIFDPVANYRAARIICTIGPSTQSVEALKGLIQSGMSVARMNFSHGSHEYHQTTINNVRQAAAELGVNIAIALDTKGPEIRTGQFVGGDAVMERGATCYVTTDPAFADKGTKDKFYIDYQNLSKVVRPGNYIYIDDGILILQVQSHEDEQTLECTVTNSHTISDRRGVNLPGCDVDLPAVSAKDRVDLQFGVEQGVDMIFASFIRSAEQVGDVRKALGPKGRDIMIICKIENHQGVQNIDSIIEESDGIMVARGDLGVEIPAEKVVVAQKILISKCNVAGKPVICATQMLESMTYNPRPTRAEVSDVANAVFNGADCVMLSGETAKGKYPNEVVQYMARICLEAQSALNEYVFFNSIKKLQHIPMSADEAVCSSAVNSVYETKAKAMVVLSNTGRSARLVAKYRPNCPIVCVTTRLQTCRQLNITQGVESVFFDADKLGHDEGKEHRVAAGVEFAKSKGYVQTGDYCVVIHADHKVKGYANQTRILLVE
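Screened at intermediate enzyme activity to detect both inhibitors and activators: LmPK at 0.1 nM, with a 0.5 nM enzyme column as activation reference. PEP 0.5 mM, ADP 0.1 mM; ATP detected by luminescence after 1 h.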
FBPA Giardia inh – qHTS Assay for Inhibitors of Fructose-1,6-bisphosphate Aldolase from Giardia Lamblia; actives 0.71% (n = 290,000); A8B2U2; Potency, µM (titrated, usually from 59.6 µM), for the others: at the top dose activity, negative = inhibition, most hits filed as inhibitors; purified Giardia FBPA; further: potency means the concentration at half of the fitted maximal effect; on the % scale 0 is the no-effect control and ±100 the full control effect; nearly all actives have a fitted effect of over 55% in size
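Giardia FBPA (40 nM reagent) was preincubated 10 min at RT with compound (up to 57.5 uM final), then substrate plus GAPDH/TPI/NAD/arsenate coupling system with diaphorase/resazurin was added; resorufin fluorescence (525/598 nm) was read after 20 min.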
Shiga inhibitor – A qHTS for Small Molecule Inhibitors of Shiga Toxin. inhibition, % at 38.7 µM. Vero cells, Shiga toxin protein synthesis inhibition reporter. actives 9.2% (n = 290,000); in the data active means inhibition mostly above about 28%, no sharp cut-off; inactive means mostly below about 43%; further: 0% is about no effect
CHX counter – Cycloheximide Counterscreen for Small Molecule Inhibitors of Shiga Toxin; cell reporter, cycloheximide protein synthesis inhibition counterscreen; max response, %; actives 12% (n = 300,000); in the data active means max response mostly above about 13%, no sharp cut-off; inactive means mostly below about 14%; further: read at 38.3 µM for the half of the compounds with a filed dose; 0% is about no effect
* hit, by the source's call; [ ] = another dose, or the depositor's remark. This is one part of a sample in which hits are shown more often than they occur. Unless noted, the call rests on the fitted dose curve; in most records, active means well fitted curve in the direction sought with a large enough effect; inconclusive means small, poorly fitted or top-dose-only effect, or another doubt; inactive means no such curve, though single readings can be large; an effect the other way counts as inactive or inconclusive.

How did CC/C(=N/NC(=O)c1ccc(Br)cc1)c1ccc(OCCN2CCOCC2)cc1 do in these assays?
Tb PYK inh: -5.2%; RE007 growth inh: -12.7%; LmPK inh: 0.2%; FBPA Giardia inh: 2.9%; Shiga inhibitor: 51.6*; CHX counter: 17.2

How did COc1ccc(-c2nsc3c(N4CCCC4)ncnc23)cc1 do in these assays?
Tb PYK inh: 0.4%; RE007 growth inh: -11.0%; LmPK inh: -19.0%; FBPA Giardia inh: 4.9%; Shiga inhibitor: 118.2*; CHX counter: 49.1*

What do the screens show for `CC(=O)c1cc(C#N)c(SCC(=O)OC(C)C)nc1C`?
Tb PYK inh: 1.5%; RE007 growth inh: -11.6%; LmPK inh: 0.9%; FBPA Giardia inh: 7.1%; Shiga inhibitor: 26.5*; CHX counter: 17.9*

What do the screens show for `Fc1cccc(Cl)c1/C=N/Nc1ccccn1`?
Tb PYK inh: -0.3%; RE007 growth inh: -23.1%; LmPK inh: -1.7%; FBPA Giardia inh: 4.4%; Shiga inhibitor: 57.8; CHX counter: 10.5

Results for CC(C)CSc1ncnc2c1oc1nc3c(cc12)COC(C)(C)C3 ?
Tb PYK inh: -3.3%; RE007 growth inh: -8.4%; LmPK inh: -0.2%; FBPA Giardia inh: 2.4%; Shiga inhibitor: -7.7; CHX counter: -2.0

How did COc1cccc(CN(C(=O)c2cc3ccccc3oc2=O)C2CC2)c1 do in these assays?
Tb PYK inh: -12.4%; RE007 growth inh: 18.9%; LmPK inh: -7.4%; FBPA Giardia inh: 3.1%; Shiga inhibitor: 78.1*; CHX counter: 25.6*

Results for CCOc1cccc(C2c3c(oc4ccccc4c3=O)C(=O)N2c2nc(C)c(C(=O)OC)s2)c1 (centres undefined) ?
Tb PYK inh: 0.1%

Results for CN(C)c1ccc(-n2cccc2)cc1 ?
Tb PYK inh: -12.8%; RE007 growth inh: -18.2%; LmPK inh: 1.4%; FBPA Giardia inh: 4.1%; Shiga inhibitor: 20.2; CHX counter: 16.5*

How did COCC(C)n1c(C)cc(C(=O)CSc2nc3ccccc3c(=O)[nH]2)c1C (centres undefined) do in these assays?
Tb PYK inh: -15.3%; RE007 growth inh: -20.0%; LmPK inh: -1.0%; FBPA Giardia inh: -3.3%; Shiga inhibitor: 45.3; CHX counter: 15.9*

What do the screens show for `CCOC(=O)CCSc1nc(C)c2cc(C)ccc2n1`?
Tb PYK inh: -5.5%; RE007 growth inh: -12.0%; LmPK inh: 5.0%; FBPA Giardia inh: 3.7%; Shiga inhibitor: 75.4*; CHX counter: 30.4*

How did Cc1c(C(=O)Nc2ccc(Cl)cc2)c2ccccn2c1C(=O)c1ccc(F)cc1 do in these assays?
Tb PYK inh: -8.1%; RE007 growth inh: -12.3%; LmPK inh: -7.8%; FBPA Giardia inh: 5.4%; Shiga inhibitor: -7.6; CHX counter: -4.8

What do the screens show for `O=C(COc1ccccc1F)Nc1ccc2c(c1)OCCO2`?
Tb PYK inh: 14.0%; RE007 growth inh: 115.5%; LmPK inh: -2.4%; FBPA Giardia inh: -0.2%; Shiga inhibitor: 102.9*; CHX counter: 56.2*

How did Nc1nc(Nc2ccc(Cl)cc2)nc2ccccc12 do in these assays?
Tb PYK inh: 4.8%; RE007 growth inh: inconclusive; LmPK inh: 17.8µM*; FBPA Giardia inh: -9.6%; Shiga inhibitor: 26.7; CHX counter: 30.5*

How did Cc1ccc(C2CC(=O)Oc3cc(C)c(Cl)cc32)cc1 (centres undefined) do in these assays?
FBPA Giardia inh: 3.7%[89.2 µM]; Shiga inhibitor: inactive; CHX counter: -1.9

What do the screens show for `COc1ccc(CN2CCn3ncc(C(=O)Nc4cccc(C)c4)c3C2=O)cc1`?
Tb PYK inh: -2.3%; RE007 growth inh: -14.4%; LmPK inh: 5.3%; FBPA Giardia inh: 9.3%; Shiga inhibitor: 67.8; CHX counter: 16.3*

What do the screens show for `Cc1cc(C(=O)CCl)c(C)n1Cc1ccco1`?
Tb PYK inh: -5.5%; RE007 growth inh: 2.7%; LmPK inh: -10.9%; FBPA Giardia inh: -3.3%; Shiga inhibitor: 43.3; CHX counter: 20.7

Screens as filed in PubChem.
